# Assays:
# Experiment in all cases: PBM binding z-score (relative to random genomic background probes); higher = stronger binding; sequences stand for … in GC…GCGATTGACAGCGTAGAATGAAGG
# [1] = test system: FXR:RXRa (NR concentration 270 nM, RXRa partner concentration 90 nM)
# Outline: (§1)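 Custom Agilent 4×180K protein-binding microarrays carried double-stranded probes. Their 34-nt variable regions held direct-repeat seeds, single-nucleotide variants, half-site ablations and random human genomic background sequences. Arrays were incubated 1 h with ligand-free nuclear receptor dimers in PBS pH 7.4, 2% milk, 0.02% Triton X-100, 1 mM DTT, 0.2 mg/mL BSA and 0.4 mg/ml salmon testes DNA. Antibodies against each partner (one per run) detected binding, and scanned fluorescence was regression-normalized. Binding z-scores use random background probes as reference.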
# [2] = test system: LXRa:RXRa (NR concentration 270 nM, RXRa partner concentration 90 nM)
# Outline: as §1
# [3] = test system: LXRa homodimer (NR concentration 270 nM)
# Outline: as §1
# [4] = test system: LXRb:RXRa (NR concentration 270 nM, RXRa partner concentration 90 nM)
# Outline: as §1
# [5] = test system: LXRb homodimer (NR concentration 270 nM)
# Outline: as §1
# [6] = test system: PPARa:RXRa (NR concentration 270 nM, RXRa partner concentration 90 nM)
# Outline: as §1
# [7] = test system: PPARg:RXRa (NR concentration 180 nM, RXRa partner concentration 90 nM)
# Outline: as §1
# [8] = test system: PPARg:RXRa 270nM:90nM, anti-RXR (NR concentration 270 nM, RXRa partner concentration 90 nM)
# Outline: as §1
# [9] = test system: PPARg:RXRa 30nM:10nM, anti-RXR (NR concentration 30 nM, RXRa partner concentration 10 nM)
# Outline: as §1
# [10] = test system: PPARg:RXRa 90nM:30nM, anti-RXR (NR concentration 90 nM, RXRa partner concentration 30 nM)
# Outline: as §1
sequence,measurement,setting,value
TCTCGGAGGAGACGAAGGTCAGAGCTTTCCAGAG,PBM binding z-score,[1],0.255
same,PBM binding z-score,[2],0.507
same,PBM binding z-score,[3],-0.124
same,PBM binding z-score,[4],0.569
same,PBM binding z-score,[5],-1.39
same,PBM binding z-score,[6],1.62
same,PBM binding z-score,[7],-0.069
same,PBM binding z-score,[8],1.26
same,PBM binding z-score,[9],1.84
same,PBM binding z-score,[10],1.51
TAGCCTGGGTCATGCGGGCCAGTATAGTGTCGGC,PBM binding z-score,[1],3.19
same,PBM binding z-score,[2],1.79
same,PBM binding z-score,[3],-0.665
same,PBM binding z-score,[4],1.03
same,PBM binding z-score,[5],-0.444
same,PBM binding z-score,[6],3.4
same,PBM binding z-score,[7],2.12
same,PBM binding z-score,[8],2.48
same,PBM binding z-score,[9],0.16
same,PBM binding z-score,[10],1.54
CATCCAAGGTCAAGGTCAGTGAAAGAGACTCGAA,PBM binding z-score,[1],7.77
same,PBM binding z-score,[2],6.14
same,PBM binding z-score,[3],2.48
same,PBM binding z-score,[4],5.1
same,PBM binding z-score,[5],2.11
same,PBM binding z-score,[6],6.02
same,PBM binding z-score,[7],7.17
same,PBM binding z-score,[8],6.56
same,PBM binding z-score,[9],3.3
same,PBM binding z-score,[10],5.45
TAGCCTAGGTCAGATCGAGCCAGTATACGCTATA,PBM binding z-score,[1],1.14
same,PBM binding z-score,[2],0.783
same,PBM binding z-score,[3],-0.473
same,PBM binding z-score,[4],0.421
same,PBM binding z-score,[5],-0.463
same,PBM binding z-score,[6],1.42
same,PBM binding z-score,[7],0.564
same,PBM binding z-score,[8],0.606
same,PBM binding z-score,[9],-0.102
same,PBM binding z-score,[10],0.29
TCTGGTAGATCAAGCAGGTTAAGAAAGCCTGAGT,PBM binding z-score,[1],-0.292
same,PBM binding z-score,[2],-0.109
same,PBM binding z-score,[3],-0.642
same,PBM binding z-score,[4],0.00998
same,PBM binding z-score,[5],-1.25
same,PBM binding z-score,[6],0.171
same,PBM binding z-score,[7],-0.556
same,PBM binding z-score,[8],0.81
same,PBM binding z-score,[9],2.17
same,PBM binding z-score,[10],1.5
TAGCCTACGTCATGGGCCAGTATACCACGCGAAC,PBM binding z-score,[1],-0.49
same,PBM binding z-score,[2],-0.556
same,PBM binding z-score,[3],-0.342
same,PBM binding z-score,[4],-0.379
same,PBM binding z-score,[5],-0.666
same,PBM binding z-score,[6],-0.649
same,PBM binding z-score,[7],0.599
same,PBM binding z-score,[8],-0.711
same,PBM binding z-score,[9],-0.624
same,PBM binding z-score,[10],-0.961
TCTTGTAGATCAGCAGGTTAAAAAAGCTGGCCAA,PBM binding z-score,[1],0.198
same,PBM binding z-score,[2],0.216
same,PBM binding z-score,[3],-0.0606
same,PBM binding z-score,[4],0.293
same,PBM binding z-score,[5],-0.538
same,PBM binding z-score,[6],0.844
same,PBM binding z-score,[7],-0.455
same,PBM binding z-score,[8],1.44
same,PBM binding z-score,[9],2.6
same,PBM binding z-score,[10],1.94
CGACCTAGGTCAGAACAGGACAGTGAAGGATGAT,PBM binding z-score,[1],2.95
same,PBM binding z-score,[2],1.5
same,PBM binding z-score,[3],0.143
same,PBM binding z-score,[4],1.08
same,PBM binding z-score,[5],-0.535
same,PBM binding z-score,[6],2.08
same,PBM binding z-score,[7],1.55
same,PBM binding z-score,[8],1.2
same,PBM binding z-score,[9],-0.0187
same,PBM binding z-score,[10],0.682
ACTTACGGGTCAACGAGGTAATAGCACGCGTATA,PBM binding z-score,[1],6.86
same,PBM binding z-score,[2],4.42
same,PBM binding z-score,[3],0.29
same,PBM binding z-score,[4],3.61
same,PBM binding z-score,[5],0.727
same,PBM binding z-score,[6],5.72
same,PBM binding z-score,[7],5.56
same,PBM binding z-score,[8],5.53
same,PBM binding z-score,[9],2.48
same,PBM binding z-score,[10],4.37
ACTAGCAGTCCAAGGGTCACTCAAGATTAGTCCG,PBM binding z-score,[1],2.25
same,PBM binding z-score,[2],2.99
same,PBM binding z-score,[3],0.313
same,PBM binding z-score,[4],2.87
same,PBM binding z-score,[5],-0.249
same,PBM binding z-score,[6],3.41
same,PBM binding z-score,[7],3.5
same,PBM binding z-score,[8],4.58
same,PBM binding z-score,[9],2.19
same,PBM binding z-score,[10],4.18
TCTATTAGTTGCAGGGCAACCGACGAGTCCGTTT,PBM binding z-score,[1],0.562
same,PBM binding z-score,[2],0.804
same,PBM binding z-score,[3],0.147
same,PBM binding z-score,[4],0.702
same,PBM binding z-score,[5],0.559
same,PBM binding z-score,[6],0.736
same,PBM binding z-score,[7],-0.219
same,PBM binding z-score,[8],1.62
same,PBM binding z-score,[9],3.41
same,PBM binding z-score,[10],2.38
TCGAGTAGGTTAGGGGCATTTAGAATGGCGTCGA,PBM binding z-score,[1],0.425
same,PBM binding z-score,[2],0.611
same,PBM binding z-score,[3],-0.123
same,PBM binding z-score,[4],0.871
same,PBM binding z-score,[5],0.134
same,PBM binding z-score,[6],1.37
same,PBM binding z-score,[7],0.729
same,PBM binding z-score,[8],2.07
same,PBM binding z-score,[9],1.37
same,PBM binding z-score,[10],1.68
CCTTACGGGTCACGAGGTTATAGAACGACGAGCG,PBM binding z-score,[1],6.7
same,PBM binding z-score,[2],4.58
same,PBM binding z-score,[3],0.451
same,PBM binding z-score,[4],4.12
same,PBM binding z-score,[5],-0.0451
same,PBM binding z-score,[6],6.16
same,PBM binding z-score,[7],7.18
same,PBM binding z-score,[8],6.91
same,PBM binding z-score,[9],3.33
same,PBM binding z-score,[10],5.23
CCTCGAAGGACAGAAGGTCAGAGCTGTCCGCTTT,PBM binding z-score,[1],1.13
same,PBM binding z-score,[2],1.56
same,PBM binding z-score,[3],0.132
same,PBM binding z-score,[4],1.28
same,PBM binding z-score,[5],-0.573
same,PBM binding z-score,[6],1.83
same,PBM binding z-score,[7],0.0228
same,PBM binding z-score,[8],0.429
same,PBM binding z-score,[9],-0.598
same,PBM binding z-score,[10],0.107
GCTCGGAGGGCAAGGTCAGAGCTTTGTCCGTAGA,PBM binding z-score,[1],2.16
same,PBM binding z-score,[2],2.05
same,PBM binding z-score,[3],-0.485
same,PBM binding z-score,[4],1.26
same,PBM binding z-score,[5],-1.03
same,PBM binding z-score,[6],3
same,PBM binding z-score,[7],1.23
same,PBM binding z-score,[8],2
same,PBM binding z-score,[9],-0.62
same,PBM binding z-score,[10],0.771
CGTCCAAGTTCATAGGAGGTCAGTGAAGACAGAT,PBM binding z-score,[1],5.25
same,PBM binding z-score,[2],6.43
same,PBM binding z-score,[3],3.8
same,PBM binding z-score,[4],4.3
same,PBM binding z-score,[5],0.586
same,PBM binding z-score,[6],3.83
same,PBM binding z-score,[7],1.6
same,PBM binding z-score,[8],2.43
same,PBM binding z-score,[9],0.744
same,PBM binding z-score,[10],1.47
TCATATAGGTAATACAGGTGAAAATCGGCATCTA,PBM binding z-score,[1],1.35
same,PBM binding z-score,[2],1.37
same,PBM binding z-score,[3],0.422
same,PBM binding z-score,[4],1.27
same,PBM binding z-score,[5],0.421
same,PBM binding z-score,[6],2
same,PBM binding z-score,[7],1.78
same,PBM binding z-score,[8],2.58
same,PBM binding z-score,[9],4.1
same,PBM binding z-score,[10],3.43
TGTTGTAGATCAACAGGAGGTTAAGAAAGATCGA,PBM binding z-score,[1],0.0129
same,PBM binding z-score,[2],0.966
same,PBM binding z-score,[3],0.018
same,PBM binding z-score,[4],0.701
same,PBM binding z-score,[5],-0.0946
same,PBM binding z-score,[6],0.963
same,PBM binding z-score,[7],-0.033
same,PBM binding z-score,[8],0.456
same,PBM binding z-score,[9],0.304
same,PBM binding z-score,[10],0.492
TCTATTAGTTGAAGGGCAACCAACGAGTCCGTTT,PBM binding z-score,[1],0.452
same,PBM binding z-score,[2],0.763
same,PBM binding z-score,[3],0.54
same,PBM binding z-score,[4],0.694
same,PBM binding z-score,[5],0.122
same,PBM binding z-score,[6],0.554
same,PBM binding z-score,[7],-0.00575
same,PBM binding z-score,[8],1.94
same,PBM binding z-score,[9],3.75
same,PBM binding z-score,[10],2.69
TCATATAGGTAAAGGTGAGAGTCGAACGATATGA,PBM binding z-score,[1],0.752
same,PBM binding z-score,[2],0.731
same,PBM binding z-score,[3],-0.322
same,PBM binding z-score,[4],1.01
same,PBM binding z-score,[5],-0.291
same,PBM binding z-score,[6],2.5
same,PBM binding z-score,[7],3.11
same,PBM binding z-score,[8],4.06
same,PBM binding z-score,[9],4.06
same,PBM binding z-score,[10],3.83
TCTGGGAGGACACGAAGGTCAGAGCTTTCCAGAG,PBM binding z-score,[1],1.36
same,PBM binding z-score,[2],1.16
same,PBM binding z-score,[3],0.204
same,PBM binding z-score,[4],1.3
same,PBM binding z-score,[5],-0.86
same,PBM binding z-score,[6],1.81
same,PBM binding z-score,[7],0.579
same,PBM binding z-score,[8],1.36
same,PBM binding z-score,[9],1.51
same,PBM binding z-score,[10],1.53
CAGCCTAGGTCAAGGCCAGTATAGGAGGAACGTT,PBM binding z-score,[1],3.62
same,PBM binding z-score,[2],2.26
same,PBM binding z-score,[3],-0.0783
same,PBM binding z-score,[4],1.7
same,PBM binding z-score,[5],-0.501
same,PBM binding z-score,[6],3.45
same,PBM binding z-score,[7],2.15
same,PBM binding z-score,[8],2.23
same,PBM binding z-score,[9],0.352
same,PBM binding z-score,[10],1.18
CCTACTGGGGCAAGGTCATTGATCAGTCAAAGCA,PBM binding z-score,[1],3.59
same,PBM binding z-score,[2],3.26
same,PBM binding z-score,[3],1.02
same,PBM binding z-score,[4],2.98
same,PBM binding z-score,[5],-0.569
same,PBM binding z-score,[6],4.29
same,PBM binding z-score,[7],5.81
same,PBM binding z-score,[8],5.36
same,PBM binding z-score,[9],2.53
same,PBM binding z-score,[10],4.8
TGAATGAGGTTAAAGACCAGGGAACGTGGCGTCG,PBM binding z-score,[1],2.78
same,PBM binding z-score,[2],2.16
same,PBM binding z-score,[3],-0.15
same,PBM binding z-score,[4],1.26
same,PBM binding z-score,[5],0.1
same,PBM binding z-score,[6],3.51
same,PBM binding z-score,[7],3.08
same,PBM binding z-score,[8],4.46
same,PBM binding z-score,[9],2.42
same,PBM binding z-score,[10],4.02

# From the supplement of paper PMC6555819
